Measurements reported in PubChem BioAssay (Tox21).
Where “and” joins values, the source holds several entries; their conditions need not be identical. Equal entries are not always repeated. Where a structure was tested more than once in an assay, its records may differ in their call. Calls of active or inactive are those of the source. Where a call stands in place of a potency, no number is given. Unless noted, calls follow the shape of the dose curve; as a rule, active = well fitted curve in the direction sought with a large enough effect in the repeat runs; inconclusive = weak or mixed curves; inactive = no such curve, though single readings can be large; an effect the other way counts as inactive or inconclusive.

Legend:
[1] = qHTS assay to identify small molecule antagonists of the thyroid receptor (TR) signaling pathway - cell viability counter screen (AID 743064); also: nearly all actives have a fitted effect of over 50% in size; also: potency is read from the fitted curve at half-maximal effect
Procedure, shortened: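 In-well cytotoxicity read by CellTiter-Fluor (30 min, 37 C) following 23.5 h exposure of GH3 cells bearing a TRE-luciferase sensor. Compounds were added alongside 1 nM (final) T3 to drive TR transactivation.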

[2] = qHTS assay to identify small molecule antagonists of the thyroid receptor (TR) signaling pathway (AID 743065); also: nearly all actives have a fitted effect of over 55% in size; also: potency is read from the fitted curve at half-maximal effect
Procedure, shortened: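 Antagonism measured as loss of luciferase signal in GH3 cells stably carrying a TRE-luciferase reporter, co-treated with compound and T3 (1 nM final) for 23.5 h at 37 C. Viability was read in the same well by CellTiter-Fluor.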

[3] = system: thyroid hormone receptor (rat, GH3 cells); assay: qHTS assay to identify small molecule agonists of the thyroid receptor (TR) signaling pathway (AID 743066; calls by dose curve)
[4] = qHTS assay to identify small molecule antagonists of the estrogen receptor alpha (ER-alpha) signaling pathway - cell viability counter screen (AID 743074; calls by dose curve;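 also: HEK293 cells carrying ER-alpha-UAS-bla reporter stimulated with 17beta-estradiol; nearly all actives have a fitted effect of over 45% in size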)
[5] = qHTS assay to identify small molecule antagonists of the estrogen receptor alpha (ER-alpha) signaling pathway using the BG1 cell line (AID 743080; calls by dose curve; also: nearly all actives have a fitted effect of over 25% in size; also: potency is read from the fitted curve at half-maximal effect)
Procedure, shortened: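 Antagonist mode: compounds in DMSO were pinned onto BG1-Luc-4E2 cells alongside 17beta-estradiol agonist, incubated 21.5 h, and ERE-driven luciferase measured with ONE-Glo. Cytotoxicity was multiplexed using CellTiter-Fluor fluorescence.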

[6] = qHTS assay to identify small molecule antagonists of the estrogen receptor alpha (ER-alpha) signaling pathway using the BG1 cell line - cell viability counter screen (AID 743081);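 also: compound given together with 17beta-estradiol as the ER stimulus; series mostly up to about 70 µM; nearly all actives have a fitted effect of over 45% in size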
Aromatase (Homo sapiens) = Aromatase (Homo sapiens) (UniProt P11511); assay: qHTS assay to identify aromatase inhibitors (AID 743083); also: nearly all actives have a fitted effect of over 55% in size; also: potency is read from the fitted curve at half-maximal effect
Sequence of Aromatase (Homo sapiens) (P11511 whole entry, looked up): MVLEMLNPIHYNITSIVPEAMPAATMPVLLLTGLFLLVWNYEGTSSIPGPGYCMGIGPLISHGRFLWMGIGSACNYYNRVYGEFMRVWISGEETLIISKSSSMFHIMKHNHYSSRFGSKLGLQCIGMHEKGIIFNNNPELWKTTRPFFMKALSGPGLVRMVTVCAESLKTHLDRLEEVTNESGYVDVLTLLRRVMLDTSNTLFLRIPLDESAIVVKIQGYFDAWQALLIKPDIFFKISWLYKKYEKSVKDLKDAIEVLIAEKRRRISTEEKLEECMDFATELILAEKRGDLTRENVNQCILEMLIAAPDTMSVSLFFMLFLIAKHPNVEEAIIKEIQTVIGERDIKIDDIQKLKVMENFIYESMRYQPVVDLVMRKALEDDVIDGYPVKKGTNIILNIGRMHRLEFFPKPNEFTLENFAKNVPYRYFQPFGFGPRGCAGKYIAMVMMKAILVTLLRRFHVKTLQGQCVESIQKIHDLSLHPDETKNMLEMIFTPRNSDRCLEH

[7] = qHTS assay to identify aromatase inhibitors - cell viability counter screen (AID 743084);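 also: cells stimulated with testosterone during compound exposure; nearly all actives have a fitted effect of over 55% in size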; also: potency is read from the fitted curve at half-maximal effect
[8] = target: Aryl hydrocarbon receptor (Homo sapiens) (UniProt P35869); assay: qHTS assay to identify small molecule that activate the aryl hydrocarbon receptor (AhR) signaling pathway (AID 743085);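 also: HG2L7.5c1 human HepG2 liver cells with stably integrated DRE-driven firefly reporter; series mostly up to about 70 µM; nearly all actives have a fitted effect of over 15% in size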
Sequence of Aryl hydrocarbon receptor (Homo sapiens) (P35869 whole entry, looked up): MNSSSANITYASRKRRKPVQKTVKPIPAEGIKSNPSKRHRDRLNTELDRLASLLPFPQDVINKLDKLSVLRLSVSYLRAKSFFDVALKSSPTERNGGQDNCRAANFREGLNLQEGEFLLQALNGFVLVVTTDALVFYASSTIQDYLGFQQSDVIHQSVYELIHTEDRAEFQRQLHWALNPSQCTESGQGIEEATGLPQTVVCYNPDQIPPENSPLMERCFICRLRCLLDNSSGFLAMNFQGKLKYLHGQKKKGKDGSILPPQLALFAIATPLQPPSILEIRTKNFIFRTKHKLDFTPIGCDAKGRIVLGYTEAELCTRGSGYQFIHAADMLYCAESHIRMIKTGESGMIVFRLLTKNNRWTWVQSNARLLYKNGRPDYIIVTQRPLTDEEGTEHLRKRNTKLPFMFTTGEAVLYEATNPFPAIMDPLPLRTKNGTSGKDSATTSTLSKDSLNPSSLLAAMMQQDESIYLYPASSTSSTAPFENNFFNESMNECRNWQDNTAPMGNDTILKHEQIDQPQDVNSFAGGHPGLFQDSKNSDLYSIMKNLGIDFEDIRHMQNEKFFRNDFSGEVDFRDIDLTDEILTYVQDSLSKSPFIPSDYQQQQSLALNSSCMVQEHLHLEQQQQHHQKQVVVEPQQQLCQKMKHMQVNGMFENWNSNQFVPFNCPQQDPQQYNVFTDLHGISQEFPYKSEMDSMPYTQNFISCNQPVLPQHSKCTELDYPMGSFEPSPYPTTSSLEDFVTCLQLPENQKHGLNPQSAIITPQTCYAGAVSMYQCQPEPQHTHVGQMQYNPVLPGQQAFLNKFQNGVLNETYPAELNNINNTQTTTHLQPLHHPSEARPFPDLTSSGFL
Procedure, shortened: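 Luminescence (ONE-Glo) from a dioxin-responsive-element luciferase reporter in HG2L7.5c1 HepG2 cells after 24 hr compound exposure at 37C; viability measured by CellTiter-Fluor fluorescence beforehand.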

[9] = qHTS assay to identify small molecule that activate the aryl hydrocarbon receptor (AhR) signaling pathway - cell viability counter screen (AID 743086);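 also: HepG2 liver cells carrying the AhR DRE luciferase reporter; series mostly up to about 70 µM; nearly all actives have a fitted effect of over 45% in size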
Procedure, shortened: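 Cytotoxicity counter screen: CellTiter-Fluor signal (30 min, 37 C) in 4000 HepG2 cells/well carrying the DRE-luciferase reporter, following 24 h compound exposure at 37 C.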

[10] = target: Peroxisome proliferator-activated receptor gamma (Homo sapiens) (UniProt P37231); assay: qHTS assay to identify small molecule agonists of the peroxisome proliferator-activated receptor gamma (PPARg) signaling pathway (AID 743094; active = well fitted activation curve with a large enough effect in the signal ratio in the repeat runs, not every such curve was filed as active; inconclusive = weak or mixed curves, or effect the other way; inactive = no such curve, though single readings can be large or run the other way; the % refers to the signal ratio; also: potency is read from the fitted curve at half-maximal effect)
Sequence of Peroxisome proliferator-activated receptor gamma (Homo sapiens) (P37231 whole entry, looked up): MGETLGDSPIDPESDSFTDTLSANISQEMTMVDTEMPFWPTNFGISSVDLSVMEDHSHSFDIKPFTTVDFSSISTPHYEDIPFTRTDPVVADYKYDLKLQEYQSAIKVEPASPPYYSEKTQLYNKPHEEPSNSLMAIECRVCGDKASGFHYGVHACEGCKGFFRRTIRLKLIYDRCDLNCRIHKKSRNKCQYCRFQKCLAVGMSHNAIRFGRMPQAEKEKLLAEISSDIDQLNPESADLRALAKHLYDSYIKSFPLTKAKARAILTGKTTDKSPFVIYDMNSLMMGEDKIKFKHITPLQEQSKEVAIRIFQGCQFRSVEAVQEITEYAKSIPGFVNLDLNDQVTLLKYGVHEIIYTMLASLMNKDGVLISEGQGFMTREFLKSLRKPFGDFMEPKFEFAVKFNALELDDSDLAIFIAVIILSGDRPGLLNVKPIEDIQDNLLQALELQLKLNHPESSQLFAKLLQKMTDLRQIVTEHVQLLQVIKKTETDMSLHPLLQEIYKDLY
Procedure, shortened: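 Agonism was assessed in a beta-lactamase reporter system, HEK293H cells with a stably integrated UAS-bla construct under PPARg control; the 17 h treatment at 37C preceded a 1 h room-temperature FRET substrate read.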

[11] = qHTS assay to identify small molecule antagonists of the peroxisome proliferator-activated receptor gamma (PPARg) signaling pathway - cell viability counter screen (AID 743194); conditions: Potency: co-treated with 50 nM rosiglitazone; also: nearly all actives have a fitted effect of over 55% in size; also: potency is read from the fitted curve at half-maximal effect
Procedure, shortened: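 Viability was measured as CellTiter-Glo luminescence in GeneBLAzer PPARg UAS-bla HEK293H cells. These cells had been exposed 17 h at 37 C to compounds together with rosiglitazone at 50 nM final, with the beta-lactamase readout taken in the same wells.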

[12] = qHTS assay for small molecule agonists of the antioxidant response element (ARE) signaling pathway (AID 743202; active = well fitted activation curve with a large enough effect in the signal ratio in the repeat runs, not every such curve was filed as active; inconclusive = weak or mixed curves, or effect the other way; inactive = no such curve, though single readings can be large or run the other way; the % refers to the signal ratio; also: potency is read from the fitted curve at half-maximal effect)
Procedure, shortened: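 Beta-lactamase reporter activity, read as fluorescence intensity, reflects ARE/Nrf2 pathway induction in HepG2 cells after 16 h compound exposure at 37 C; substrate loading was 2 h at room temperature.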

[13] = qHTS assay for small molecule agonists of the antioxidant response element (ARE) signaling pathway - cell viability counter screen (AID 743203; calls by dose curve; also: nearly all actives have a fitted effect of over 55% in size; also: potency is read from the fitted curve at half-maximal effect)
Procedure, shortened: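 ATP content via CellTiter-Glo luminescence served as the viability measure. Cells: ARE-bla HepG2, 2,000 per well. Exposure: 16 hrs, 37C/5% CO2.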

[14] = qHTS assay for small molecule activators of the heat shock response signaling pathway - cell viability counter screen (AID 743209); also: nearly all actives have a fitted effect of over 50% in size; also: potency is read from the fitted curve at half-maximal effect
Procedure, shortened: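 Compounds dissolved in DMSO were added to overnight-plated HSE-bla HeLa cells and left 5 h at 37 C. Cell viability was quantified by luminescence using CellTiter-Glo.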

[15] = qHTS assay for small molecule activators of the heat shock response signaling pathway (AID 743210; active = well fitted activation curve with a large enough effect in the signal ratio in the repeat runs, with a control signal flat, not every such curve was filed as active; inconclusive = weak or mixed curves; the % refers to the signal ratio;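 also: HeLa cells with beta-lactamase reporter driven by heat shock elements; series mostly up to about 63 µM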)
Procedure, shortened: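 Fluorescence from a cleaved B/G FRET substrate (2.5 h, room temp) reports HSE-driven beta-lactamase in HeLa cells treated 5 h at 37 C with DMSO-dissolved compounds.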

[16] = target: Estrogen receptor (Homo sapiens) (UniProt P03372); assay: qHTS assay to identify small molecule agonists of the estrogen receptor alpha (ER-alpha) signaling pathway using the BG1 cell line (AID 743079); also: nearly all actives have a fitted effect of over 20% in size; also: potency is read from the fitted curve at half-maximal effect
Sequence of Estrogen receptor (Homo sapiens) (P03372 whole entry, looked up): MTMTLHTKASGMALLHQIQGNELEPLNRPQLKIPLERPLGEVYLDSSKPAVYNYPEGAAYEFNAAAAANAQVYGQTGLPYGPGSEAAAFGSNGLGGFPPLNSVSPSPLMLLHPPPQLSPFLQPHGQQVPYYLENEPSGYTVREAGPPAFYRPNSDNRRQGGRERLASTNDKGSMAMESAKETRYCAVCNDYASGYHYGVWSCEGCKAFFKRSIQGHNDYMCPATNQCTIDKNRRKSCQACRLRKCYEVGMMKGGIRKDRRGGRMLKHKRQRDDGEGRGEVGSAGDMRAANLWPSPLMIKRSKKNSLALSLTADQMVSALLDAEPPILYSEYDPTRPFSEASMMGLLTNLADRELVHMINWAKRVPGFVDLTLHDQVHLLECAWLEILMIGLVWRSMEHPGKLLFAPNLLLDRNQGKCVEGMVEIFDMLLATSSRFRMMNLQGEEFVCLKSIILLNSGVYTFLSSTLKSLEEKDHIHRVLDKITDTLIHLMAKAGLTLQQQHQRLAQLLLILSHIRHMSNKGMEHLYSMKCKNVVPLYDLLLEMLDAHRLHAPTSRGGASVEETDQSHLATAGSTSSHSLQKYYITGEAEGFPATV

[17] = target: Peroxisome proliferator-activated receptor gamma (Homo sapiens) (UniProt P37231); assay: qHTS assay to identify small molecule antagonists of the peroxisome proliferator-activated receptor gamma (PPARg) signaling pathway (AID 743191; calls by dose curve; also: series mostly up to about 63 µM; nearly all actives have a fitted effect of over 30% in size)
Procedure, shortened: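 Beta-lactamase reporter under UAS control in HEK293H PPARg-bla cells; compound treatment 17 h at 37C. Read-out: fluorescence intensity after 1 h room-temperature incubation with LiveBLAzer B/G FRET substrate.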

[18] = target: Estrogen receptor (Homo sapiens) (UniProt P03372); assay: qHTS assay to identify small molecule agonists of the estrogen receptor alpha (ER-alpha) signaling pathway (AID 743075; calls by dose curve;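 also: HEK293 GripTite cells with ER-alpha and UAS-driven beta-lactamase reporter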; also: potency is read from the fitted curve at half-maximal effect)

Compound | Potency [1] | Potency [2] | Potency [3] | Potency [4] | Potency [5] | Potency [6] | Potency (Aromatase (Homo sapiens)) | Potency [7] | Potency [8] | Potency [9] | Potency [10] | Potency [11] | Potency [12] | Potency [13] | Potency [14] | Potency [15] | Potency [16] | Potency [17] | Potency [18]
OC[P+](CO)(CO)CO | inactive | inactive | inactive | inactive | inactive | inactive | inactive | 61.8 µM (active) and inactive | inactive | inactive | inactive | inactive | 12.3 µM (active) and 8.63 µM (active) | inactive | inactive | inactive | – | – | –
CC[N+]1(CCOC(=O)C(O)(c2ccccc2)c2ccccc2)CCCCC1 | inactive | inactive | inactive | inactive | inactive | inactive | inactive | inactive | – | inactive | inactive | inactive | – | inactive | inactive | inactive | 8.41 µM (active) | inactive | –
O=C(Cc1ccccc1)c1ccccc1 | inactive | inactive | inactive | inactive | – | inactive | inactive | inactive | inactive | inactive | – | inactive | inactive | inactive | inactive | inactive | – | – | inactive
Cc1ccccc1 | inactive | inactive | inactive | inactive | – | inactive | inactive | inactive | inactive | inactive | inactive | inactive | inactive | inactive | inactive | inactive | – | – | –
CCC(C)(C)c1ccc(O)c(C(C)(C)CC)c1 | 12.1 µM (active) and 13.7 µM (active) | 12.1 µM (active) and 12.2 µM (active) | inactive | inactive | 61.1 µM (active) | – | 60.4 µM (active) and 30.6 µM (active) | 42.8 µM (active) and 27.3 µM (active) | inactive | inactive | inactive | 24.3 µM (active) and 21.9 µM (active) | inactive | 61.1 µM (active) | 17.2 µM (active) and 17.4 µM (active) | – | inactive | – | inactive
CCc1cnc(C2=NC(C)(C(C)C)C(=O)N2)c(C(=O)O)c1 (stereo not given) | inactive | inactive | inactive | inactive | – | inactive | inactive | inactive | inactive | inactive | inactive | inactive | inactive | inactive | inactive | inactive | – | – | –
CC(C)(C#N)C(C)(C)C#N | inactive | inactive | inactive | inactive | – | inactive | inactive | inactive | inactive | inactive | inactive | inactive | inactive | inactive | inactive | inactive | – | – | –
CN(C)N | inactive | inactive | inactive | inactive | – | inactive | inactive | inactive | inactive | inactive | inactive | inactive | inactive | inactive | inactive | inactive | – | – | –
C=C(C)C(=O)OCCCCOC(=O)C(=C)C | inactive | inactive | inactive | inactive | inactive | inactive | – | inactive | inactive | inactive | inactive | inactive | inactive | inactive | inactive | inactive | inactive | – | inactive
CCOC(=O)C1OC1(C)c1ccccc1 (stereo not given) | inactive | inactive | inactive | inactive | – | inactive | inactive | inactive | inactive | inactive | inactive | inactive | inactive | inactive | inactive | inactive | – | inactive | –
CCCCOC(=O)CCC(=O)OCCCC | inactive | inactive | inactive | inactive | – | inactive | inactive | inactive | inactive | inactive | inactive | inactive | inactive | inactive | inactive | inactive | – | – | –
COP(=O)(OC)OC(Br)C(Cl)(Cl)Br (stereo not given) | 54.5 µM (active) and 61.1 µM (active) | 54.5 µM (active) and 48.6 µM (active) | inactive | inactive | – | inactive | 61.2 µM (active) and 61.1 µM (active) | 48.6 µM (active) | inactive | inactive | 54.9 µM (active) | – | 19.4 µM (active) and 9.69 µM (active) | inactive | inactive | inactive | inactive | – | 61.7 µM [inconclusive] (active) and inactive
NP(N)(=O)NC(=O)c1ccc(F)cc1 | inactive | inactive | inactive | inactive | inactive | inactive | inactive | inactive | – | inactive | inactive | inactive | inactive | inactive | inactive | inactive | – | – | inactive
O=C(O)C(F)(F)C(F)(F)C(F)(F)C(F)(F)C(F)(F)F | inactive | inactive | inactive | inactive | inactive | inactive | inactive | – | inactive | – | inactive | inactive | inactive | inactive | inactive | inactive | inactive | – | inactive
CCCC[P+](CC)(CCCC)CCCC (tested in a mixture with another compound) | inactive | inactive | inactive | inactive | – | inactive | inactive | inactive | inactive | inactive | inactive | inactive | inactive | inactive | inactive | inactive | – | inactive | –
